About 79,000 compounds went through this panel and 15% of them were active in at least one assay; those are over-represented in the sample as a whole. Values without a mark were called inactive. The source made the active and inactive calls. Cut-off read from the data, not from the text of the source: active = growth inhibition above about 70%; inactive = the rest.

Assay [1] can be described thus: NCI Yeast Anticancer Drug Screen. Data for the rad50 strain (AID 155).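 Note: 0% = growth of vehicle-only cultures of the same strain.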 As to conditions: S. cerevisiae rad50 strain growth inhibition, active compounds read high. An outline of the steps: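 Vehicle-treated cultures provide the reference for the growth inhibition reported for compound-exposed, repair-deficient yeast.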
A short description of assay [2]: NCI Yeast Anticancer Drug Screen. Data for the mec2-1 strain (AID 157). Conditions: S. cerevisiae mec2-1 strain, active compounds read high. An outline of the steps: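 Test agents were screened against the mec2-1 yeast strain, with defined DNA repair or cell cycle alteration. Growth was scored as inhibition against vehicle-only controls.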
Assay [3] is described as follows: NCI Yeast Anticancer Drug Screen. Data for the sgs1 mgt1 strain (AID 161).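 Note: 0% = growth of cultures given vehicle only.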 Conditions: S. cerevisiae sgs1 mgt1 strain, active compounds read high. The method in brief: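 Mutant yeast exposed to compound; growth scored against vehicle-only wells.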
Assay [4] is described as follows: NCI Yeast Anticancer Drug Screen. Data for the cln2 rad14 strain (AID 165).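 Note: 0% = growth equal to vehicle treated cultures.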 As to conditions: S. cerevisiae cln2 rad14 strain, active compounds read high. The method in brief: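 Growth of compound-exposed yeast (cln2 rad14 genotype) measured and expressed as inhibition relative to vehicle.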
Assay [5] can be described thus: NCI Yeast Anticancer Drug Screen. Data for the bub3 strain (AID 167). Conditions: S. cerevisiae bub3 mutant strain, active compounds read high. The method in brief:
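Mutant yeast screening strain plus compound; vehicle-treated cultures serve as the 0% inhibition reference.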

Assay [6] is described as follows: NCI Yeast Anticancer Drug Screen. Data for the mlh1 rad18 strain (AID 175). As to conditions: S. cerevisiae mlh1 rad18 strain growth inhibition, active compounds read high. An outline of the steps: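 In this whole-cell yeast screen, a strain with altered DNA damage repair is challenged with compound, and its growth is measured against matched vehicle-treated controls.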

Setting [7] is: at 5.0 µM (retest, dose inferred, filed as 0.5).
Setting [8] is: at 50.0 µM (retest, dose inferred, filed as 5.0).

As to `CC(C)=NNc1ncnc2nc[nH]c12`, the growth inhibition in assay [1] (setting [7]) was 11%; in assay [1] (setting [8]), 3%; in assay [1] (at 50.0 µM) it was 12.5%; in assay [2] (setting [7]), -1%; in assay [2] (setting [8]), -11%; in assay [2] (at 50.0 µM), 19.1%. Besides, the growth inhibition is -4% in assay [3] (setting [7]); -13% in assay [3] (setting [8]); -28.8% in assay [3] (at 50.0 µM); 4% in assay [4] (setting [7]); -3% in assay [4] (setting [8]); 25.6% in assay [4] (at 50.0 µM). Further, the growth inhibition is 5% in assay [5] (setting [7]); 2% in assay [5] (setting [8]); 6.9% in assay [5] (at 50.0 µM); -14% in assay [6] (setting [7]); 3% in assay [6] (setting [8]); -7.5% in assay [6] (at 50.0 µM).
In the case of `COc1ccc2c3c(ccc2c1)NC(C(=O)O)CC3` (stereo not given), the growth inhibition in assay [1] (setting [7]) is 0%; in assay [1] (setting [8]) it was 82% (active); in assay [1] (at 50.0 µM) it was 60.5%; in assay [2] (setting [7]), -11%; in assay [2] (setting [8]), 56%; in assay [2] (at 50.0 µM), -15.8%. The growth inhibition was -2% in assay [3] (setting [7]); 83% (active) in assay [3] (setting [8]); 36% in assay [3] (at 50.0 µM); -17% in assay [4] (setting [7]); 41% in assay [4] (setting [8]); 21.3% in assay [4] (at 50.0 µM). The growth inhibition in assay [5] (setting [7]) was -6%; in assay [5] (setting [8]), 82% (active); in assay [5] (at 50.0 µM), 52%; in assay [6] (setting [7]) it was 3%; in assay [6] (setting [8]), 87% (active); in assay [6] (at 50.0 µM) it was 61.1%.
Consider `CCCCCN(CCCCC)CC(=O)OCC1(C)CCCC2(C)C3CCC(C(C)C)=CC3=CCC12` (stereo not given), for which the growth inhibition was 1% in assay [1] (setting [7]); 22% in assay [1] (setting [8]); -3.45% in assay [1] (at 50.0 µM); 2% in assay [2] (setting [7]); 54% in assay [2] (setting [8]); -9.75% in assay [2] (at 50.0 µM). Besides, the growth inhibition was -3% in assay [3] (setting [7]); 80% (active) in assay [3] (setting [8]); 74.2% (active) in assay [3] (at 50.0 µM); -1% in assay [4] (setting [7]); 39% in assay [4] (setting [8]); -59% in assay [4] (at 50.0 µM). The growth inhibition is 1% in assay [5] (setting [7]); 73% (active) in assay [5] (setting [8]); -8.05% in assay [5] (at 50.0 µM); 2% in assay [6] (setting [7]); 67% in assay [6] (setting [8]); 28.4% in assay [6] (at 50.0 µM).
In the case of `CCc1ccccc1NC(=O)C(=O)C(C#N)c1c(Cl)cccc1Cl` (stereo not given), the growth inhibition in assay [1] (setting [7]) is -8%; in assay [1] (setting [8]), -2%; in assay [1] (at 50.0 µM) it was -26.7%; in assay [2] (setting [7]), 2%; in assay [2] (setting [8]), 1%; in assay [2] (at 50.0 µM), 8.8%. Moreover, the growth inhibition in assay [3] (setting [7]) was -17%; in assay [3] (setting [8]), -33%; in assay [3] (at 50.0 µM), 20.7%; in assay [4] (setting [7]), -6%; in assay [4] (setting [8]), 4%; in assay [4] (at 50.0 µM), -28.7%. Besides, the growth inhibition in assay [5] (setting [7]) was 1%; in assay [5] (setting [8]), 0%; in assay [5] (at 50.0 µM), 12.2%; in assay [6] (setting [7]), 0%; in assay [6] (setting [8]), -1%; in assay [6] (at 50.0 µM), 14.7%.
On to `CC(C)(C)c1ccc(Sc2ncnc3ccccc23)cc1`, for which the growth inhibition in assay [1] (setting [7]) was 4%; in assay [1] (setting [8]), 78% (active); in assay [1] (at 50.0 µM) it was 90.8% (active); in assay [2] (setting [7]), 21%; in assay [2] (setting [8]) it was 90% (active); in assay [2] (at 50.0 µM), 89.3% (active). Moreover, the growth inhibition is 2% in assay [3] (setting [7]); 89% (active) in assay [3] (setting [8]); 89.5% (active) in assay [3] (at 50.0 µM); -1% in assay [4] (setting [7]); 81% (active) in assay [4] (setting [8]); 71.2% (active) in assay [4] (at 50.0 µM). Further, the growth inhibition in assay [5] (setting [7]) is 3%; in assay [5] (setting [8]), 90% (active); in assay [5] (at 50.0 µM) it was 92.5% (active); in assay [6] (setting [7]), -6%; in assay [6] (setting [8]), 87% (active); in assay [6] (at 50.0 µM) it was 91.6% (active).
In the case of `CCOC(=O)c1cc2c(nc1NCc1ccc(OC)c(OC)c1)/C(=C/c1ccccc1)CCCC2`, the growth inhibition in assay [1] (setting [7]) was 38%; in assay [1] (setting [8]), 94% (active); in assay [1] (at 50.0 µM), 90.2% (active); in assay [2] (setting [7]), 17%; in assay [2] (setting [8]), 93% (active); in assay [2] (at 50.0 µM) it was 88.8% (active). Moreover, the growth inhibition in assay [3] (setting [7]) was 47%; in assay [3] (setting [8]), 94% (active); in assay [3] (at 50.0 µM), 91.8% (active); in assay [4] (setting [7]), 28%; in assay [4] (setting [8]), 84% (active); in assay [4] (at 50.0 µM), 80.2% (active). In addition, the growth inhibition is 49% in assay [5] (setting [7]); 94% (active) in assay [5] (setting [8]); 92.5% (active) in assay [5] (at 50.0 µM); 58% in assay [6] (setting [7]); 92% (active) in assay [6] (setting [8]); 90.2% (active) in assay [6] (at 50.0 µM).
Take `COC(=O)c1cc(-c2c[nH]cc2C(=O)OCc2ccccc2)cn1S(=O)(=O)c1ccc(C)cc1`: the growth inhibition in assay [1] (setting [7]) was 17%; in assay [1] (setting [8]), 6%; in assay [1] (at 50.0 µM), 92.5% (active); in assay [2] (setting [7]), 18%; in assay [2] (setting [8]), 11%; in assay [2] (at 50.0 µM), 93.1% (active). For the same compound, the growth inhibition in assay [3] (setting [7]) is 7%; in assay [3] (setting [8]), -6%; in assay [3] (at 50.0 µM), 94.4% (active); in assay [4] (setting [7]) it was 2%; in assay [4] (setting [8]) it was 2%; in assay [4] (at 50.0 µM), 88.9% (active). In addition, the growth inhibition in assay [5] (setting [7]) was -39%; in assay [5] (setting [8]), 2%; in assay [5] (at 50.0 µM), 87.3% (active); in assay [6] (setting [7]), 24%; in assay [6] (setting [8]) it was 22%; in assay [6] (at 50.0 µM), 91.2% (active).
Take `c1ccc(CCC2=Nc3ccccc3CO2)cc1`: the growth inhibition in assay [1] (setting [7]) was -160%; in assay [1] (setting [8]), -155%; in assay [1] (at 50.0 µM), 7.75%; in assay [2] (setting [7]), -48%; in assay [2] (setting [8]) it was -56%; in assay [2] (at 50.0 µM), -6.5%. The growth inhibition was -64% in assay [3] (setting [7]); -63% in assay [3] (setting [8]); 12.2% in assay [3] (at 50.0 µM); -67% in assay [4] (setting [7]); -87% in assay [4] (setting [8]); 13.3% in assay [4] (at 50.0 µM). The growth inhibition in assay [5] (setting [7]) is -68%; in assay [5] (setting [8]), -69%; in assay [5] (at 50.0 µM), -18.7%; in assay [6] (setting [7]), -126%; in assay [6] (setting [8]), -124%; in assay [6] (at 50.0 µM), -8.4%.
`O=c1oc2ccccc2c(O)c1C1=N/C(=N/N=C/c2ccc(Cl)cc2)SC1`: the growth inhibition in assay [1] (setting [7]) was -6%; in assay [1] (setting [8]), 97% (active); in assay [1] (at 50.0 µM), 64.2%; in assay [2] (setting [7]), -3%; in assay [2] (setting [8]) it was 98% (active); in assay [2] (at 50.0 µM), 30.7%. The growth inhibition in assay [3] (setting [7]) was -3%; in assay [3] (setting [8]) it was 97% (active); in assay [3] (at 50.0 µM) it was 4.05%; in assay [4] (setting [7]), 0%; in assay [4] (setting [8]), 95% (active); in assay [4] (at 50.0 µM), 50.2%. Moreover, the growth inhibition is -1% in assay [5] (setting [7]); 97% (active) in assay [5] (setting [8]); 98.5% (active) in assay [5] (at 50.0 µM); 1% in assay [6] (setting [7]); 97% (active) in assay [6] (setting [8]); 47.2% in assay [6] (at 50.0 µM).
Turning to `O=C(Nn1cc(F)c(=O)[nH]c1=O)C12CC3CC(CC(C3)C1)C2`, the growth inhibition in assay [1] (setting [7]) was 41%; in assay [1] (setting [8]) it was 92% (active); in assay [1] (at 50.0 µM), 21.8%; in assay [2] (setting [7]), 20%; in assay [2] (setting [8]), 96% (active); in assay [2] (at 50.0 µM), 51.4%. The growth inhibition in assay [3] (setting [7]) is 42%; in assay [3] (setting [8]) it was 96% (active); in assay [3] (at 50.0 µM), 91.4% (active); in assay [4] (setting [7]), 20%; in assay [4] (setting [8]), 52%; in assay [4] (at 50.0 µM), 86.1% (active). The growth inhibition was 41% in assay [5] (setting [7]); 90% (active) in assay [5] (setting [8]); 87.5% (active) in assay [5] (at 50.0 µM); 41% in assay [6] (setting [7]); 97% (active) in assay [6] (setting [8]); 57.9% in assay [6] (at 50.0 µM).

(Values after PubChem BioAssay (NCI).)
